In PubChem BioAssay (NCATS):
Where “and” joins values, the source holds several entries; their conditions need not be identical. Equal values may be shown once. Results filed as inconclusive are left out. Where a call stands in place of a potency, no number is given. Unmarked numbers belong to inactive results. Calls of active or inactive are those of the source. Calls follow the shape of the dose curve; as a rule, active = well fitted curve in the direction sought with a large enough effect; inconclusive = small, poorly fitted or top-dose-only effect, or another doubt; inactive = no such curve, though single readings can be large; an effect the other way counts as inactive or inconclusive.

How the values were obtained:
KB-3-1 = test: Cytotoxic Profiling of Annotated Libraries Using Quantitative High-Throughput Screening (AID 1296008); conditions: Five cell lines viability, CellTiter-Glo ATP luminescence, 48-72 h; max response: hits give low values; also: nearly all actives have a fitted effect of over 60% in size
In short: (§1)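 Cells exposed to compounds for 48 or 72 hr at 37 degrees Celsius. Viability read as ATP-coupled luminescence with CellTiter-Glo after 10 min at room temperature.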

MCC-13 = test: qHTS assay to identify novel small-molecules to repurpose for Merkel cell carcinoma treatment (AID 1296009); conditions: MCC and control cell lines, CellTiter-Glo viability, 72 h; series mostly up to 46 µM; also: nearly all actives have a fitted effect of over 60% in size; also: potency is read from the fitted curve at half-maximal effect
In short: (§2)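 CellTiter-Glo luminescence after 72 hr compound exposure at 37 degree celsius gave cell viability. Libraries NPC and MIPE were run as 8- and 11-point dose responses; RLUs normalized to DMSO (negative) and no-cell (cytotoxicity) controls.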

MCC-26 = test: as above; conditions: MCC and control cell lines, CellTiter-Glo viability, 72 h; series mostly up to 46 µM
In short: as §2

MKL-1 = test: as above; conditions: MCC and control cell lines, CellTiter-Glo viability, 72 h; series mostly up to 46 µM
In short: as §2

MKL-2 = test: as above; conditions: MCC and control cell lines, CellTiter-Glo viability, 72 h; series mostly up to 46 µM
In short: as §2

UISO = test: as above; conditions: MCC and control cell lines, CellTiter-Glo viability, 72 h; series mostly up to 46 µM
In short: as §2

WaGa = test: as above; conditions: MCC and control cell lines, CellTiter-Glo viability, 72 h; series mostly up to 46 µM
In short: as §2

C33A = test: Primary qHTS to identify gynecologic anti-cancer compounds using libraries of approved drugs and bioactive compounds (AID 1345084); conditions: Gynecologic cancer cell panel viability, ATPlite luminescence, 48 h; series mostly up to 57.5 µM; also: nearly all actives have a fitted effect of over 55% in size
In short: (§3)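 Cytotoxicity screen measuring ATP content by luciferase luminescence. Each compound is applied at five concentrations for 48 h at 37 C with 5% CO2.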

CAOV3 = test: as above; conditions: Gynecologic cancer cell panel viability, ATPlite luminescence, 48 h; series mostly up to 57.5 µM
In short: as §3

CASKI = test: as above; conditions: Gynecologic cancer cell panel viability, ATPlite luminescence, 48 h; series mostly up to 57.5 µM
In short: as §3

Es-2 = test: as above; conditions: Gynecologic cancer cell panel viability, ATPlite luminescence, 48 h; series mostly up to 57.5 µM
In short: as §3

HeLa = test: as above; conditions: Gynecologic cancer cell panel viability, ATPlite luminescence, 48 h; series mostly up to 57.5 µM
In short: as §3

Hek293T [1] = test: as above; conditions: Gynecologic cancer cell panel viability, ATPlite luminescence, 48 h, control line for the selectivity index; series mostly up to 57.5 µM
In short: as §3

JEG-3 = test: as above; conditions: Gynecologic cancer cell panel viability, ATPlite luminescence, 48 h; series mostly up to 57.5 µM
In short: as §3

OV90 = test: as above; conditions: Gynecologic cancer cell panel viability, ATPlite luminescence, 48 h; series mostly up to 57.5 µM
In short: as §3

NIH3T3 [2] = test: Cytotoxic Profiling of Annotated Libraries Using Quantitative High-Throughput Screening (AID 1296008); conditions: Five cell lines viability, CellTiter-Glo ATP luminescence, 48-72 h; max response: hits give low values; also: nearly all actives have a fitted effect of over 60% in size
In short: as §1

NIH3T3 [3] = test: qHTS assay to identify novel small-molecules to repurpose for Merkel cell carcinoma treatment (AID 1296009); conditions: MCC and control cell lines, CellTiter-Glo viability, 72 h; at 44.8 µM (top of the series) unless noted; also: nearly all actives have a fitted effect of over 60% in size; also: potency is read from the fitted curve at half-maximal effect
In short: as §2

CRL-7250 = normal cell line; test: as above; conditions: MCC and control cell lines, CellTiter-Glo viability, 72 h; at 44.8 µM (top of the series) unless noted
In short: as §2

HACAT = test: as above; conditions: MCC and control cell lines, CellTiter-Glo viability, 72 h; at 44.8 µM (top of the series) unless noted
In short: as §2

HEK293T [4] = test: as above; conditions: MCC and control cell lines, CellTiter-Glo viability, 72 h; at 44.8 µM (top of the series) unless noted
In short: as §2

COc1ccc2c(c1OC)C(=O)O[C@H]2[C@@H]1c2cc3c(cc2CCN1C)OCO3 was tested, and the max response (KB-3-1) was 3.84%, the outcome (MCC-13) was “inactive” and the Potency (MCC-26) was “inactive”. The Potency (MKL-1) was “inactive”, the Potency (MKL-2) was “inactive” and the Potency (UISO) was “inactive”. The Potency (WaGa) was “inactive”, the Potency (C33A) was “inactive” and the outcome (CAOV3) was “inactive”. The outcome (CASKI) was “inactive”, the Potency (Es-2) was “inactive” and the Potency (HeLa) was “inactive”. For the same compound, the outcome (Hek293T [1]) was “inactive”, the outcome (JEG-3) was “inactive” and the Potency (OV90) was “inactive”.

With CN1C(=O)COc2c(C(=O)NC3CN4CCC3CC4)cc(Cl)cc21 (stereo unspecified) the max response (KB-3-1) was 2.45%, the max response (NIH3T3 [2]) was -0.6% and 1.75% and the outcome (MCC-13) was “inactive”. The Potency (MCC-26) was “inactive”, the Potency (MKL-1) was “inactive” and the Potency (MKL-2) was “inactive”. For the same compound, the Potency (UISO) was “inactive”, the Potency (WaGa) was “inactive” and the Potency (C33A) was “inactive”. The outcome (CAOV3) was “inactive”, the outcome (CASKI) was “inactive” and the Potency (Es-2) was “inactive”. For the same compound, the Potency (HeLa) was “inactive”, the outcome (Hek293T [1]) was “inactive” and the outcome (JEG-3) was “inactive”. The Potency (OV90) was “inactive”.

In the case of CC(C)NC(C)C, the max response (KB-3-1) is reported as 13.4%, the outcome (NIH3T3 [2]) is reported as “inactive” and the outcome (MCC-13) is reported as “inactive”. For the same compound, the Potency (MKL-1) was “inactive”, the Potency (MKL-2) was “inactive” and the outcome (NIH3T3 [3]) was “inactive”. The Potency (UISO) was “inactive”, the Potency (WaGa) was “inactive” and the Potency (C33A) was “inactive”. For the same compound, the outcome (CAOV3) was “inactive”, the outcome (CASKI) was “inactive” and the Potency (Es-2) was “inactive”. The Potency (HeLa) was “inactive”, the outcome (Hek293T [1]) was “inactive” and the outcome (JEG-3) was “inactive”. The Potency (OV90) was “inactive”.

With COC1CC(=C(c2cccs2)c2cccs2)C[N+](C)(C)C1 (stereo unspecified) the max response (KB-3-1) was 0.141%, the max response (NIH3T3 [2]) was 0.648% and the outcome (MCC-13) was “inactive”. For the same compound, the Potency (MCC-26) was “inactive”, the Potency (MKL-1) was 21.1 µM (active) and the Potency (MKL-2) was 7.5 µM (active). For the same compound, the Potency (WaGa) was 11.9 µM (active), the Potency (C33A) was “inactive” and the Potency (Es-2) was “inactive”. The outcome (Hek293T [1]) was “inactive”, the outcome (JEG-3) was “inactive” and the Potency (OV90) was “inactive”.

COP(=S)(OC)Oc1ccc(S(=O)(=O)N(C)C)cc1 was tested, and the max response (KB-3-1) was -10.7%, the max response (NIH3T3 [2]) was -0.737% and the outcome (MCC-13) was “inactive”. For the same compound, the Potency (MKL-1) was “inactive”, the Potency (MKL-2) was “inactive” and the Potency (UISO) was “inactive”. For the same compound, the Potency (WaGa) was “inactive”, the Potency (C33A) was “inactive” and the outcome (CAOV3) was “inactive”. For the same compound, the outcome (CASKI) was “inactive”, the Potency (Es-2) was “inactive” and the Potency (HeLa) was “inactive”. For the same compound, the outcome (Hek293T [1]) was “inactive”, the outcome (JEG-3) was “inactive” and the Potency (OV90) was “inactive”.

Clc1ccc(C(c2ccc(Cl)cc2)C(Cl)(Cl)Cl)cc1 was tested, and the max response (KB-3-1) was -11.6%, the max response (NIH3T3 [2]) was -6.38% and the outcome (MCC-13) was “inactive”. For the same compound, the Potency (MCC-26) was “inactive”, the Potency (MKL-1) was “inactive” and the Potency (MKL-2) was “inactive”. For the same compound, the Potency (UISO) was “inactive”, the Potency (WaGa) was “inactive” and the Potency (C33A) was “inactive”. The outcome (CASKI) was “inactive”, the Potency (Es-2) was “inactive” and the Potency (HeLa) was “inactive”. The outcome (Hek293T [1]) was “inactive”, the outcome (JEG-3) was “inactive” and the Potency (OV90) was “inactive”.

In the case of CC(C)(N)Cc1ccccc1Cl, the max response (NIH3T3 [2]) is reported as -1.53%, the outcome (CRL-7250) is reported as “inactive” and the outcome (HACAT) is reported as “inactive”. The outcome (HEK293T [4]) was “inactive”, the outcome (MCC-13) was “inactive” and the Potency (MCC-26) was “inactive”. For the same compound, the Potency (MKL-1) was “inactive”, the Potency (MKL-2) was “inactive” and the Potency (UISO) was “inactive”. The Potency (WaGa) was “inactive”, the Potency (C33A) was “inactive” and the outcome (CAOV3) was “inactive”. For the same compound, the outcome (CASKI) was “inactive”, the Potency (Es-2) was “inactive” and the Potency (HeLa) was “inactive”. For the same compound, the outcome (Hek293T [1]) was “inactive”, the outcome (JEG-3) was “inactive” and the Potency (OV90) was “inactive”.

In the case of CC(=O)C1CCOC1=O (stereo unspecified), the outcome (NIH3T3 [2]) is reported as “inactive”, the outcome (CRL-7250) is reported as “inactive” and the outcome (HACAT) is reported as “inactive”. The outcome (HEK293T [4]) was “inactive”, the outcome (MCC-13) was “inactive” and the Potency (MCC-26) was “inactive”. The Potency (MKL-1) was “inactive”, the Potency (MKL-2) was “inactive” and the outcome (NIH3T3 [3]) was “inactive”. The Potency (UISO) was “inactive”, the Potency (WaGa) was “inactive” and the Potency (C33A) was “inactive”. The outcome (CAOV3) was “inactive”, the outcome (CASKI) was “inactive” and the Potency (Es-2) was “inactive”. The Potency (HeLa) was “inactive”, the outcome (Hek293T [1]) was “inactive” and the outcome (JEG-3) was “inactive”. The Potency (OV90) was “inactive”.

For Cc1ncsc1CCCl, the max response (KB-3-1) was 6.67%, the max response (NIH3T3 [2]) was 0.655% and the outcome (MCC-13) was “inactive”. The Potency (MCC-26) was “inactive”, the Potency (MKL-1) was “inactive” and the Potency (MKL-2) was “inactive”. For the same compound, the Potency (UISO) was “inactive”, the Potency (WaGa) was “inactive” and the Potency (C33A) was “inactive”. For the same compound, the outcome (CAOV3) was “inactive”, the outcome (CASKI) was “inactive” and the Potency (Es-2) was “inactive”. For the same compound, the Potency (HeLa) was “inactive”, the outcome (Hek293T [1]) was “inactive” and the outcome (JEG-3) was “inactive”. The Potency (OV90) was “inactive”.

With CCN(CC)CCc1c[nH]c2ccccc12 the max response (KB-3-1) was -19.3%, the max response (NIH3T3 [2]) was -2.44% and the outcome (MCC-13) was “inactive”. The Potency (MCC-26) was “inactive”, the Potency (MKL-1) was “inactive” and the Potency (MKL-2) was “inactive”. For the same compound, the Potency (WaGa) was “inactive”, the Potency (C33A) was “inactive” and the outcome (CASKI) was “inactive”. The Potency (Es-2) was “inactive”, the Potency (HeLa) was “inactive” and the outcome (Hek293T [1]) was “inactive”. The outcome (JEG-3) was “inactive”.

With CCOP(=S)(OCC)Oc1ccc2c(C)c(Cl)c(=O)oc2c1 the max response (KB-3-1) was -7.69%, the max response (NIH3T3 [2]) was -7.51% and the outcome (MCC-13) was “inactive”. For the same compound, the Potency (MKL-1) was “inactive”, the Potency (UISO) was “inactive” and the Potency (C33A) was “inactive”. The outcome (CAOV3) was “inactive”, the outcome (CASKI) was “inactive” and the Potency (Es-2) was “inactive”. The Potency (HeLa) was “inactive”, the outcome (Hek293T [1]) was “inactive” and the outcome (JEG-3) was “inactive”. The Potency (OV90) was “inactive”.

In the case of C[C@]12CCC(=O)C=C1CC[C@@H]1[C@@H]2CC[C@]2(C)C(=O)CC[C@@H]12, the max response (KB-3-1) is reported as -6.1%, the max response (NIH3T3 [2]) is reported as -1.13% and the outcome (MCC-13) is reported as “inactive”. The Potency (MCC-26) was “inactive”, the Potency (MKL-1) was “inactive” and the Potency (MKL-2) was “inactive”. The Potency (C33A) was “inactive”, the outcome (CAOV3) was “inactive” and the outcome (CASKI) was “inactive”. The Potency (Es-2) was “inactive”, the outcome (Hek293T [1]) was “inactive” and the outcome (JEG-3) was “inactive”. For the same compound, the Potency (OV90) was “inactive”.
